Only a selection was taken, and hits are over-represented in it overall.
IDE exosite FP = exo-site inhibitors of human IDE, primary screen, biochemical, fluorescence anisotropy, probe displacement; Insulin-degrading enzyme (Homo sapiens), P14735; purified IDE, FL-6b probe fluorescence polarization; stronger effect = lower value; z-score at 20 µM; actives 6.3% (n = 17,000); AID 1259349, 2017;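 active = z-score of -3 or lower, meaning strong loss of probe binding signal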;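 also: His-tagged human IDE residues 42-1019 made in E. coli with 30 nM FL-6b probe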
Target sequence (P14735 42-1019 limits assumed): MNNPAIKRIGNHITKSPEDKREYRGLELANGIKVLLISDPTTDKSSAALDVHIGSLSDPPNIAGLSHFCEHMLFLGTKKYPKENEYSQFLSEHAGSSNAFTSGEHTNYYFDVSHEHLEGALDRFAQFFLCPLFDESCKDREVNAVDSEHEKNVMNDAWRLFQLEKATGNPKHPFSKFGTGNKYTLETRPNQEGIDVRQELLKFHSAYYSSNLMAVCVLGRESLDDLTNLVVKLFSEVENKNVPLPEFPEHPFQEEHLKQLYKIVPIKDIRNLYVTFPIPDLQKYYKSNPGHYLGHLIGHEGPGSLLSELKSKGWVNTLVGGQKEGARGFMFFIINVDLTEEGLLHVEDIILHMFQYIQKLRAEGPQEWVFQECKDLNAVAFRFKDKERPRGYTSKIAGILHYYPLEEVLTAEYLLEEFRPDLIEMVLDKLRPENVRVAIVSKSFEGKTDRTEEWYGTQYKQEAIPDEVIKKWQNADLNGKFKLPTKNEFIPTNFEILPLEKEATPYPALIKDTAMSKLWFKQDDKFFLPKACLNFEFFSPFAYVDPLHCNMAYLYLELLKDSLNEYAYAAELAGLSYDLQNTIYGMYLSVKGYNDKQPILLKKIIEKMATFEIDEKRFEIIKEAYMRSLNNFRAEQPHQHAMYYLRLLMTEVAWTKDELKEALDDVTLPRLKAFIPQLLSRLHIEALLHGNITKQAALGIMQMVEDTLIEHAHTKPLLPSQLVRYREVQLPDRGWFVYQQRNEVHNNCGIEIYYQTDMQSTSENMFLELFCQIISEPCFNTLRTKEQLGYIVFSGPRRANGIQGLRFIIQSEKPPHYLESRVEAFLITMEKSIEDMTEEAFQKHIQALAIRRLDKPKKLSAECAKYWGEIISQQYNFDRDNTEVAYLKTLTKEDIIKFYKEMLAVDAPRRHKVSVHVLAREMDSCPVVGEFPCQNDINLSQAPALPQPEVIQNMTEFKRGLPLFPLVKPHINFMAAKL
An asterisk follows results filed as active.

SMILES	IDE exosite FP
Cc1ccccc1S(=O)(=O)N1CCCCN2[C@H](C1)[C@@H](c1ccc(-c3cccnc3)cc1)[C@@H]2CO	-3.02*
O=C(c1cccc(F)c1)N1CC(=O)N2[C@H](CO)[C@H](c3ccc(-c4cccnc4)cc3)[C@@H]2C1	3.11
CO[C@@H]1CN(C)C(=O)c2cc(NS(C)(=O)=O)ccc2OC[C@@H](C)N(Cc2cncnc2)C[C@@H]1C	1.43
COc1cc(CN2CC3(CN(C(=O)Nc4c(C)noc4C)C3)c3c([nH]c4cc(OC)ccc34)[C@H]2CO)cc(OC)c1	0.209
O=C(c1cccc(F)c1)N1CCCCN2[C@H](CO)[C@@H](c3ccc(/C=C/c4ccccc4)cc3)[C@@H]2C1	2.39
COCC(=O)N1[C@@H](C#N)[C@@H](c2ccccc2)[C@@H]1CO	1.64
COc1cccc(C#Cc2ccc([C@@H]3[C@@H](C#N)N(C(=O)c4ccccn4)[C@H]3CO)cc2)c1	1.55
O=C(CN1CCOCC1)N1CCCCN2[C@@H](CO)[C@@H](c3ccc(C#Cc4ccccc4F)cc3)[C@@H]2C1	-4.63*
COc1ccccc1-c1ccc([C@H]2[C@@H](C#N)N[C@@H]2CO)cc1	-0.787
COc1cccc(C(=O)Nc2ccc3c(c2)C(=O)N(C)[C@H]2CC[C@@H](CC(=O)NCc4ccc(F)cc4)O[C@H]2CO3)c1	-2.93
O=C(Nc1ccccc1)N1CCCCN2[C@H](C1)[C@@H](c1ccc(C#Cc3ccccc3)cc1)[C@@H]2CO	0.189
CN(C)C(=O)c1ccc(-c2ccc([C@@H]3[C@@H](C#N)N(C(=O)Nc4ccccc4F)[C@H]3CO)cc2)cc1	2.56
COCC(=O)N1CC(=O)N2[C@H](C1)[C@H](c1ccc(-c3cccnc3)cc1)[C@@H]2CO	3.11
CN(C)C(=O)c1ccc(-c2ccc([C@@H]3[C@@H](C#N)N(C(=O)C4CCOCC4)[C@H]3CO)cc2)cc1	3.89
O=C(C1CC1)N1CC(=O)N2[C@H](CO)[C@@H](c3ccc(C#CCc4ccccc4)cc3)[C@@H]2C1	0.353
O=C(Nc1ccccc1F)N1CCCCN2[C@H](CO)[C@@H](c3ccc(C#Cc4cccnc4)cc3)[C@@H]2C1	-1.82
O=C(Nc1ccccc1)N1CCCCN2[C@H](C1)[C@H](c1ccc(C#Cc3ccccc3)cc1)[C@@H]2CO	-0.692
COc1ccc(C[C@@H]2CCn3cc(nn3)COCCCNC2=O)cc1	0.876
O=C(NC1CCCCC1)N1CC(=O)N2[C@H](C1)[C@@H](c1ccc(-c3cccc(F)c3)cc1)[C@@H]2CO	-7.9*
Cn1cnc(S(=O)(=O)N2CCCCN3[C@H](CO)[C@H](c4ccc(-c5ccccc5)cc4)[C@@H]3C2)c1	1.95
COc1cccc(C#Cc2ccc([C@@H]3[C@@H](CO)N(C(=O)C4CC4)[C@H]3C#N)cc2)c1	0.92
CCC(=O)N1CCCCN2[C@H](CO)[C@H](c3ccc(C#Cc4cccnc4)cc3)[C@@H]2C1	-10.4*
Cc1noc(C)c1NC(=O)N1C[C@H](O)COC[C@@H]2O[C@@H](CC(=O)N[C@H]3CCN(Cc4ccccc4)C3)CC[C@H]21	-0.0611
CCCNC(=O)N1CC(=O)N2[C@H](CO)[C@H](c3ccc(C#Cc4cccc(F)c4)cc3)[C@H]2C1	0.546
CCC(=O)N1CCCCN2[C@H](CO)[C@H](c3ccc(/C=C/c4ccccc4)cc3)[C@H]2C1	-3.11*
SMILES	IDE exosite FP
COc1ccc(C#Cc2ccc([C@@H]3[C@H](CO)N4C(=O)CN(C(=O)c5ccc(F)cc5)C[C@@H]34)cc2)cc1	-1.16
CCS(=O)(=O)N1CC2(CN(CC3CCOCC3)[C@@H](CO)c3c2c2ccc(OC)cc2n3C)C1	-2.09
CC(C)NC(=O)N1CCCCN2[C@H](C1)[C@@H](c1ccc(Br)cc1)[C@@H]2CO	2.69
O=C(C1CCC1)N1CCCCN2[C@H](C1)[C@H](c1ccc(-c3ccncc3)cc1)[C@@H]2CO	-0.116
CCC(=O)N1CC(=O)N2[C@H](C1)[C@H](c1ccc(C#Cc3cccc(OC)c3)cc1)[C@@H]2CO	-9.23*
COc1cccc(-c2ccc([C@H]3[C@@H](CO)N4C(=O)CN(C(=O)NC(C)C)C[C@@H]34)cc2)c1	-5.42*
COc1cc(CN2[C@@H]3CNC[C@H]2C3c2ccc(-c3ccc(C#N)cc3)cc2)cc(OC)c1 (some centres not stated)	0.446
C[C@H](NC(=O)C[C@@H]1C[C@H]2c3cc(NS(=O)(=O)c4ccc(F)cc4)ccc3O[C@H]2[C@H](CO)O1)c1ccccc1	-0.542
O=C(Cc1ccccc1)N1CC(=O)N2[C@H](CO)[C@H](c3ccc(C#Cc4ccccc4)cc3)[C@@H]2C1	-7.01*
CCCNC(=O)C[C@H]1CC[C@@H]2[C@H](COC[C@@H](O)CN2Cc2ccncc2)O1	-0.149
CCCC#Cc1ccc([C@H]2[C@H](CO)N3C(=O)CN(C(=O)NCCC)C[C@@H]23)cc1	-0.633

Compound activity as filed in PubChem BioAssay.
